{"source": "the supplement of paper PMC4954754", "note": "± gives the uncertainty stated by the source."}
{"tested_on": "HEK293T-Rex XBP1-RLuc", "experiment": "XBP1-RLuc splicing reporter activation, triplicate, relative to 500 nM thapsigargin (% of thapsigargin); higher = stronger IRE1/XBP1s reporter activation", "settings": "6.8 µM; 18 h; screen: confirmation", "description": "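HEK293T-Rex cells stably expressing the ERSE-firefly luciferase (BiP promoter, ATF6-preferring) or XBP1-splicing Renilla luciferase (IRE1/XBP1s) reporter, 1536-well plates, compound at 6.8 µM for 18 hr at 37 °C; luminescence read […] and expressed as % activation = 100*(compound - median DMSO)/(median 500 nM thapsigargin - median DMSO). Primary screen was single-pass; confirmation screen in triplicate (mean ± SD).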"}
{"smiles": "O=C(CCCN1CCC2(CC1)C(=O)NCN2c1ccccc1)c1ccc(F)cc1", "XBP1-RLuc splicing reporter activation": "202 ± 6.1"}
{"smiles": "O=C(CCCN1CCC2(CC1)C(=O)N(Cc1cccc(F)c1)CN2c1ccccc1)c1ccc(F)cc1", "XBP1-RLuc splicing reporter activation": "185 ± 9.3"}
{"smiles": "CC(=O)NC1C(OC2OC(CC(O)C3OC(n4ccc(=O)[nH]c4=O)C(O)C3O)C(O)C(O)C2NC(=O)/C=C\\CCCCCCCCCC(C)C)OC(CO)C(O)C1O", "note": "(stereo not given)", "XBP1-RLuc splicing reporter activation": "61.23 ± 0.33"}
{"smiles": "C/C=C(/C)C(=O)O[C@H]1C(C)=C2[C@H]([C@@H]1OC(=O)CCCCCCC)[C@@](C)(OC(C)=O)C[C@H](OC(=O)CCC)[C@@]1(O)[C@H]2OC(=O)[C@@]1(C)O", "XBP1-RLuc splicing reporter activation": 104}
{"smiles": "CNc1ccc2oc(C[C@H]3O[C@@]4(CC[C@H]3C)O[C@H]([C@H](C)C(=O)c3ccc[nH]3)[C@H](C)C[C@H]4C)nc2c1C(=O)O", "XBP1-RLuc splicing reporter activation": "50 ± 2.1"}
